Measurements published in the supplement of paper PMC9694430.
Several values for one entry are separate records, joined by “and”; a condition that tells them apart may be missing. Identical values can stand only once.

Legend:
Experiment in all cases: thermal shift delta Tm vs DMSO control; higher = stronger stabilization (binding)
Details in all cases: 12.5 µM; protein concentration 2 µM
LOC_OS01G57100-cb003 = test system: LOC_OS01G57100-cb003
Procedure, shortened: (§1)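 Thermal shift values come from differential scanning fluorimetry on purified rice kinase domains made in E. coli, with melting temperatures obtained from Boltzmann fits. Samples of 19.5 μl held 2 μM kinase, 100 mM potassium phosphate pH 7.5, 150 mM NaCl, 10% glycerol, 5 × SYPRO Orange and compound in DMSO, and were heated from 25°C to 95°C at 0.05°C/s. Each shift is a triplicate mean relative to the DMSO-only protein sample.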

LOC_OS01G60330-cb001 = test system: LOC_OS01G60330-cb001
Procedure, shortened: as §1

LOC_OS01G60700-cb002 = test system: LOC_OS01G60700-cb002
Procedure, shortened: as §1

LOC_OS01G63280-cb003 = test system: LOC_OS01G63280-cb003
Procedure, shortened: as §1

LOC_OS01G67340-cb003 = test system: LOC_OS01G67340-cb003
Procedure, shortened: as §1

LOC_OS01G70970-cb002 = test system: LOC_OS01G70970-cb002
Procedure, shortened: as §1

LOC_OS02G07810-cb001 = test system: LOC_OS02G07810-cb001
Procedure, shortened: as §1

LOC_OS02G08530-cb003 = test system: LOC_OS02G08530-cb003
Procedure, shortened: as §1

LOC_OS02G14120-cb001 = test system: LOC_OS02G14120-cb001
Procedure, shortened: as §1

LOC_OS02G17970-cb001 = test system: LOC_OS02G17970-cb001
Procedure, shortened: as §1
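Also: purified Escherichia coli-expressed rice kinase domain construct.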

| Compound | thermal shift delta Tm (LOC_OS01G57100-cb003) | thermal shift delta Tm (LOC_OS01G60330-cb001) | thermal shift delta Tm (LOC_OS01G60700-cb002) | thermal shift delta Tm (LOC_OS01G63280-cb003) | thermal shift delta Tm (LOC_OS01G67340-cb003) | thermal shift delta Tm (LOC_OS01G70970-cb002) | thermal shift delta Tm (LOC_OS02G07810-cb001) | thermal shift delta Tm (LOC_OS02G08530-cb003) | thermal shift delta Tm (LOC_OS02G14120-cb001) | thermal shift delta Tm (LOC_OS02G17970-cb001) |
| --- | --- | --- | --- | --- | --- | --- | --- | --- | --- | --- |
| CC(C)[C@H](CO)Nc1nc(Nc2cccc(Cl)c2)c2ncn(C(C)C)c2n1 [Purvalanol A] | 2.77 °C | 5.05 °C | 0.1 °C | 0.46 °C | 3.08 °C | 3.68 °C | 0.09 °C | 4.08 °C | 1.7 °C | 0.39 °C |
| O=C(NCCO)c1cccc(-c2cc(Nc3ccc(OC(F)(F)F)cc3)ncn2)c1 | 1.41 °C | 0.68 °C | 0.09 °C | 0.31 °C | 0.88 °C | 0.38 °C | 0.33 °C | 0.44 °C | -0.05 °C | 0.95 °C |
| CC(C)Oc1ccc(-c2nn([C@@H](C)c3oc4ccc(F)cc4c(=O)c3-c3cccc(F)c3)c3ncnc(N)c23)cc1F | 1.03 °C | 1.25 °C | 0.79 °C | 0.47 °C | 0.6 °C | 0.55 °C | -0.1 °C | 0.12 °C | 1.41 °C | 1.06 °C |
| COc1cc2ncnc(Nc3ccc(F)c(Cl)c3)c2cc1OCCCN1CCOCC1 [Gefitinib (ZD1839)] | 0.37 °C | 0.16 °C | 1.04 °C | 0.4 °C | -0.59 °C | 0.28 °C | 0.77 °C | 0.6 °C | 4.78 °C | 0.15 °C |
| CNC(=O)CN1CCC(Oc2cc3c(Nc4cccc(Cl)c4F)ncnc3cc2OC)CC1 [Sapitinib (AZD8931)] | 0.77 °C | 0.15 °C | 0.56 °C | 0.07 °C | -0.27 °C | -0.1 °C | 0.32 °C | 0.51 °C | 2.09 °C | -0.13 °C |
| Nc1nc(Nc2ccc(S(N)(=O)=O)cc2)nn1C(=O)c1c(F)cccc1F | 1.36 °C | 7.23 °C | 0.65 °C | 3.58 °C | 3.74 °C | 3.11 °C | 1.06 °C | 1.98 °C | 8.28 °C | 0.44 °C |
| COc1cc(Nc2ncc(F)c(Nc3ccc4c(n3)N(COP(=O)(O)O)C(=O)C(C)(C)O4)n2)cc(OC)c1OC [Fostamatinib (R788)] | 4.42 °C | 6.53 °C | 0.92 °C | 0.09 °C | 1.18 °C | 3.04 °C | 0.54 °C | 3.76 °C | 11 °C | 0.23 °C |
| N#C/C(=C\c1ccc(O)c(O)c1)C(=O)NCc1ccccc1 [AG-490 (Tyrphostin B42)] | 0.3 °C | 0.46 °C | 1.9 °C | 0.34 °C | 0.38 °C | 0.32 °C | 1.89 °C | 0.84 °C | -0.01 °C | 1.7 °C |
| Cc1ccc(NC(=O)c2cccc(C(C)(C)C#N)c2)cc1Nc1ccc2ncn(C)c(=O)c2c1 | 2.69 °C | 0.66 °C | 1.2 °C | 3.69 °C | 0.79 °C | 0.4 °C | 1.74 °C | 0.95 °C | 1.71 °C | 1.2 °C |
| Cn1cc(-c2ccc3c(c2)CCN3C(=O)Cc2cccc(C(F)(F)F)c2)c2c(N)ncnc21 | 1.46 °C | -0.42 °C | 0.15 °C | 9.43 °C | 3.52 °C | 0.54 °C | 0.74 °C | 1.06 °C | 3.86 °C | 0.57 °C |
| CCCNC(=O)Nc1ccc(Oc2ncnc3cc(OC)c(OC)cc23)cc1Cl | 0.3 °C | 0.97 °C | -0.2 °C | 0.14 °C | -0.13 °C | -0.25 °C | 0.93 °C | 1.15 °C | -0.1 °C | 0.04 °C |
| CC#CC(=O)N1CCC[C@H]1c1nc(-c2ccc(C(=O)Nc3ccccn3)cc2)c2c(N)nccn12 [Acalabrutinib (ACP-196)] | 0.82 °C | 0.94 °C | 1.14 °C | 0.05 °C | 0.39 °C | 0.4 °C | 0.04 °C | 0.89 °C | 0.57 °C | 0.74 °C |
| Cc1cnc(-c2cnc(NCCNc3ccc(C#N)cn3)nc2-c2ccc(Cl)cc2Cl)[nH]1 | 0.99 °C and 1.83 °C | 0.47 °C and 0.68 °C | 0.39 °C and 1.43 °C | 1.2 °C and 1.03 °C | 0.03 °C and 0.47 °C | 1.08 °C and 1.19 °C | 1.11 °C and 0.87 °C | 0.72 °C and 0.68 °C | 0.07 °C and 0.44 °C | 0.65 °C and 2.15 °C |
| CC(C)(C)NC(=O)c1cncn1C1CCN(c2ccc(-c3nnc(C(F)(F)F)o3)cn2)CC1 | -0.21 °C | 0.32 °C | -0.26 °C | -0.16 °C | 0.05 °C | 0.37 °C | -1.16 °C | 0.52 °C | 0.95 °C | -0.2 °C |
| O=c1ccc2ccc(O)c(O)c2o1 [Daphnetin] | 4.5 °C | 1.15 °C | 1.06 °C | 0.68 °C | 0.06 °C | 0.05 °C | 1.27 °C | 1.2 °C | 0.72 °C | 1.06 °C |
| CC(C)CCN1c2nc(Nc3cc(F)c(O)c(F)c3)ncc2N(C)C(=O)C1C (stereo not given) | 1.71 °C | 6.27 °C | 2.07 °C | 7.85 °C | 8.73 °C | 4.67 °C | 1.13 °C | 2.78 °C | 3.11 °C | 1.38 °C |
| C[C@H](Nc1ncnc2nc[nH]c12)c1cc2cccc(Cl)c2c(=O)n1-c1ccccc1 [Duvelisib (IPI-145, INK1197)] | -0.45 °C | 0.3 °C | 1.43 °C | 0.2 °C | 0.06 °C | 0.33 °C | 0.73 °C | 0.77 °C | 0.47 °C | 0.68 °C |
| Cc1[nH]nc2ccc(-c3cncc(OC[C@@H](N)Cc4ccccc4)c3)cc12 | 1.88 °C | 0.68 °C | 1.01 °C | 0.26 °C | 1.12 °C | 0.36 °C | 1.05 °C | 2.68 °C | 3.18 °C | 0.41 °C |
